Compound activity as filed in PubChem.
Rows were chosen to be rich in hits. Some 32% of all compounds tested hit in one or more screens of this group.
CYP2C19 inhib: blocks human cytochrome P450 2C19. P33261. AID 778. hit rate 21% among 96,000. inhibition, % at 5 µM. CYP2C19 Supersomes, luciferin-H EGE luminescence, 30 min;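 active = CYP2C19 inhibition above a set limit at 5 µM in the primary screen, cut at about 50% in these data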;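 note: plate controls were negative control wells for no effect and 2.5 mM tranylcypromine positive control for full effect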
Target sequence (P33261 whole entry, looked up): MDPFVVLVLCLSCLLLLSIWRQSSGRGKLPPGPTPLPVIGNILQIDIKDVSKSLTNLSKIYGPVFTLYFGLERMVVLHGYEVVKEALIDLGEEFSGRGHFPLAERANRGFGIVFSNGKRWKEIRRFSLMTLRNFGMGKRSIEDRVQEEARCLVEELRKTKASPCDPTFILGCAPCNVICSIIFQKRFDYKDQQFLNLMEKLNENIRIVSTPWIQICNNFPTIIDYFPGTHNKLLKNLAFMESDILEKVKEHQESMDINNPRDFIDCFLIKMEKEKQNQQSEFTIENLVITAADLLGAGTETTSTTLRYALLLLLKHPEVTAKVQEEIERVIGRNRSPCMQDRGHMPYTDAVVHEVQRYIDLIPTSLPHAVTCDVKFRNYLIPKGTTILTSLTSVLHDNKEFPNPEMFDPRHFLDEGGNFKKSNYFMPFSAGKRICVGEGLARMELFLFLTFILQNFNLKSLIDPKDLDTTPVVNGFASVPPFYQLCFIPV
PostGolgi yeast: growth inhibition of a yeast mutant, post-Golgi transport screen. post-Golgi transport phenotypic cell assay. inhibition, % at 10 µM. hit rate 0.9% among 98,000;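 note: yeast cells grown in 1536-well plates; yeast grown about 18 h at 30C before absorbance read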
PostGolgi ctrl: yeast control strain growth, post-Golgi counter-screen; efflux-deficient yeast background strain, growth absorbance A615, 16 h; inhibition, % at 10 µM; hit rate 5% among 98,000
CYP2C9 inhib: human CYP2C9 inhibition; hit rate 20% among 96,000; P11712; CYP2C9 Supersomes, luciferin-H conversion, luminescence; inhibition, % at 5 µM; AID 777;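 active = blocking of liver enzyme CYP2C9 beyond about 50% at 5 µM, limit read from the data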
CYP2C19 activ: cytochrome P450 2C19 (human) activation. P33261. recombinant CYP2C19, luciferin-H EGE luminescence; stronger effect = higher value; 0 = fully inhibited enzyme, 1 = untreated enzyme. activation factor at 5 µM. 96,000 tested, under 10 active. AID 1025;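 active = activation factor of at least 2 at 5 µM in the primary screen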;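 note: 0 = wells with 2.5 mM tranylcypromine and 1 = vehicle-only wells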
CYP2C9 act: increases human cytochrome P450 2C9 activity. P11712. recombinant CYP2C9, luciferin-H conversion, luminescence; stronger effect = higher value; factor 1 = untreated enzyme, 0 = blocked. activation factor at 5 µM. hit rate 1.4% among 96,000. AID 1024;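 active = activation factor of 2 or more for CYP2C9 at a 5 µM dose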;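 note: 0 = sulfaphenazole-blocked wells and 1 = vehicle-only wells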
The depositor's hits bear a star; . = no result given. Cut-off read from the data, not from the text of the source, unless noted: active = inhibition above about 30%; inactive = the rest.

SMILES	CYP2C19 inhib	PostGolgi yeast	PostGolgi ctrl	CYP2C9 inhib	CYP2C19 activ	CYP2C9 act
COc1ccc(NC(=O)C(C)N(c2ccc(C)cc2)S(C)(=O)=O)c(OC)c1 (stereo not given)	90.0*	-9.5	23.2	51.6*	0.1	0.5
COc1cccc(NC(=S)NCCC(c2ccccc2)c2ccccc2)c1	55.0*	-11.7	16.4	68.3*	0.4	0.3
COC(=O)C1C(O)=C(C=NCc2ccccc2)C(=O)CC1(C)C (stereo not given)	16.1	5.4	-6.1	12.3	0.8	0.9
Cc1nc(S/C(=C/c2ccc(-c3cccc(Cl)c3)o2)C(=O)O)n[nH]1	-5.0	1.1	2.3	-4.0	1.1	1
CN(C(=O)N1CCN(c2ccccn2)CC1)c1ccccc1	42.9	1.6	11.5	34.5	0.6	0.7
Cn1c(=O)c2c(nc(CN3CCN(C(=O)c4ccco4)CC3)n2Cc2ccccc2F)n(C)c1=O	2.2	23.9	23.3	8.3	1	0.9
O=C(c1ccccn1)c1conc1C(=O)c1ccc(Br)cc1	85.8*	-1.4	-2.4	56.7*	0.1	0.4
Cc1ccc(N(CC(=O)NC(C)c2ccccc2)S(=O)(=O)c2cccs2)cc1 (stereo not given)	97.5*	-0.3	4.0	86.3*	0	0.1
Cc1ccccc1N1CCN(C(=O)C2CCCCC2)CC1	48.8	6.0	22.1	43.7	0.5	0.6
CCOC(=O)C1=C(CSc2nc3c(cc2C#N)CN(C)CC3)OC(N)=C(C#N)C1c1ccc(Cl)cc1 (stereo not given)	31.8	9.1	0.3	44.4	0.7	0.6
COc1ccc(CCNc2nncc(=O)[nH]2)cc1OC	19.7	-4.5	13.2	18.0	0.8	0.8
CS(=O)(=O)N(CC(=O)Nc1cccc(F)c1)c1cccc([N+](=O)[O-])c1	25.6	8.3	5.5	60.6*	0.7	0.4
CCn1c(CC(=O)Nc2ccc(C)c(Cl)c2)nnc1SCCOc1ccc(OC)cc1	11.6	-3.0	3.6	17.1	0.9	0.8
CC1CC(=O)C2=C(C1)Nc1ncnn1C2c1ccccc1 (stereo not given)	15.5	0.8	47.9*	11.3	0.8	0.9
O=C(Nc1ccc(F)cc1F)c1sccc1SCc1cccc(C(F)(F)F)c1	26.4	-1.8	12.9	57.9*	0.7	0.4
COc1cc(C(C[N+](=O)[O-])c2c(C)[nH]c3ccccc23)cc(OC)c1OC (stereo not given)	97.8*	17.5	4.6	72.2*	0	0.3
Cc1ccccc1NC(=O)N1CCCC(c2nc(-c3ccc(F)cc3)no2)C1 (stereo not given)	53.6*	6.2	18.4	70.3*	0.5	0.3
CS(=O)(=O)NCc1nnc(SCC(=O)NC2CCCCC2)n1-c1ccc(F)cc1	-4.4	16.7	7.5	-2.3	1	1
O=c1[nH]n(-c2ccc(Cl)cc2)c2ncccc12	-3.7	4.7	26.4	-5.2	1	1.1
CN1/C(=C\C(=O)c2ccco2)c2ccccc2CC1(C)C	5.9	9.0	2.4	17.2	0.9	0.8
COC(=O)c1ccccc1NC(=O)c1ccc(-c2ccccc2F)o1	-7.1	-5.2	8.8	-9.2	1.1	1.1
O=C(Nc1ccccc1Cl)C1CCCN(S(=O)(=O)c2ccc(F)cc2)C1 (stereo not given)	71.3*	4.2	8.2	31.6	0.3	0.7
C#CCOC(=O)c1ccccc1C(=O)OCC#C	47.1	8.0	-4.3	22.7	0.5	0.8
COC(=O)C(CCSC)NC(=O)c1cccc([N+](=O)[O-])c1 (stereo not given)	24.9	-7.8	-8.2	9.9	0.8	0.9
Cc1ccc(/C=N/N2CCN(Cc3ccc(Cl)cc3)CC2)o1	67.6*	3.5	1.9	63.1*	0.3	0.4
SMILES	CYP2C19 inhib	PostGolgi yeast	PostGolgi ctrl	CYP2C9 inhib	CYP2C19 activ	CYP2C9 act
O=S1(=O)C=C(Sc2nnc(-c3ccccc3)o2)c2ccccc21	-16.0	87.7*	30.8*	-9.5	1.2	1.1
CS(=O)(=O)N1CCc2cc(C(=O)N3CCCCC3)ccc21	.	6.6	1.4	.	.	.
NC(=O)CSc1nnc(Cn2c(=O)sc3ccccc32)n1-c1ccccc1	.	7.9	0.5	.	.	.
O=C1c2ccccc2C(O)(Cc2ccccc2)N1c1ccc2c(c1)OCO2 (stereo not given)	87.0*	-0.3	4.0	89.8*	0.1	0.1
CCOC(=O)c1c(NC(=O)CSc2nnnn2CC)sc(C)c1C	13.9	-1.8	22.7	51.5*	0.9	0.5
Cc1ccc(S(=O)(=O)c2cccc(S(=O)(=O)N3CCOCC3)c2)cc1S(=O)(=O)N1CCOCC1	14.6	3.8	1.8	-41.7	0.9	1.4
COc1cccc(N(CC(=O)Nc2ccccc2C)S(C)(=O)=O)c1	62.9*	-1.7	16.2	17.3	0.4	0.8
O=C1c2oc3ccc(Cl)cc3c(=O)c2C(c2ccccn2)N1CCCN1CCOCC1 (stereo not given)	4.4	.	.	9.3	1	0.9
CCN1C=C(Cc2cccs2)C2=C(C1)C(c1cccs1)C(C#N)=C(N)O2 (stereo not given)	31.4	6.5	13.3	56.1*	0.7	0.4
CN(CC(=O)NCc1ccc(Cl)cc1)S(=O)(=O)c1cccc2nsnc12	81.8*	-3.9	2.0	20.1	0.2	0.8
c1cnc(N2CC[N+]3(CCCC3)CC2)nc1	2.0	-2.9	10.8	9.4	1	0.9
O=C(COC(=O)C1CCN(C(=O)c2ccc(Cl)cc2)CC1)c1ccco1	36.9	13.6	-1.7	30.6	0.6	0.7
COC(=O)c1ccc(Cl)c(NC(=O)NC23CC4CC(CC(C4)C2)C3)c1	68.0*	15.6	31.1*	81.7*	0.3	0.2
COC(=O)c1ccccc1NC(=O)N1c2ccccc2CC1C (stereo not given)	11.5	-3.0	47.5*	22.3	0.9	0.8
CCCCOC(=O)Cn1c(=O)oc2ccc(C)cc21	25.7	-1.9	29.0	-123.0	0.7	2.2*
NC(=O)c1nsc(C(=O)N(CC(=O)NCc2ccc3c(c2)OCO3)C2CCCCC2)c1N	86.4*	0.6	13.1	10.9	0.1	0.9
CCc1ccccc1N(C(=O)CCC(=O)Nc1cc(C)on1)C(C(=O)NC1CCCC1)c1ccco1 (stereo not given)	74.7*	.	.	57.7*	0.3	0.4
Cc1ccc(-c2nc3ccccc3n2C)o1	66.6*	5.4	28.8	26.0	0.3	0.7
Cc1cc(NC(=O)Cn2nc(-c3ccccc3F)ccc2=O)ccc1-n1cnnn1	-2.8	8.3	4.6	16.7	1	0.8
COc1cc(NC(=O)CN(c2ccc(C)cc2)S(=O)(=O)c2c(C)n[nH]c2C)cc(OC)c1	81.7*	-11.5	3.2	83.5*	0.2	0.2
CC(C)C[C@H](NC(=O)OC(C)(C)C)c1nnc(SCC(=O)Nc2ccc(Br)cc2)o1	65.0*	-6.9	5.7	23.5	0.3	0.8
COc1ccc(N(CC(=O)Nc2ccc(C)c(C)c2)S(=O)(=O)c2c(C)n[nH]c2C)cc1	82.3*	2.7	2.9	72.0*	0.2	0.3
O=C(OCc1nnc(-c2ccccc2)o1)c1ccco1	18.1	0.3	-0.8	6.5	0.8	0.9
CCCNC(=O)c1ccccc1NC(=O)C1COc2ccccc2O1 (stereo not given)	58.7*	-1.8	18.9	30.7	0.4	0.7
CS(=O)(=O)N(CC(=O)NC1CC1)c1cccc(F)c1	88.0*	6.5	-7.0	-4.7	0.1	1
CCCCOc1cc(C)nc(NCc2ccccc2)n1	48.1	28.4	37.6*	36.4	0.5	0.6
